From PubChem BioAssay (EPA / NIEHS) come the findings set out here.

What all share (details): mRNA level, 48 h; actives raise or lower the signal
Read-out in assay [1]: growth arrest and DNA damage 45 (GADD45G), GADD45G (gene 10912)
Description: LTEA_HepaRG_GADD45G: Life Technologies and Expression Analysis (LTEA) Assay for growth arrest and DNA damage 45 (GADD45G) using HepaRG (AID 2283499). In a few lines: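 GADD45G transcript level by qRT-PCR (housekeeping-normalized: ACTB, GAPDH, POLR2A) after 48 h chemical treatment of a single HepaRG lot in serum-free induction medium; eight-point half-log series up to 100 uM in 0.5% DMSO, duplicates, up- or down-regulation scored.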

Read-out in assay [2]: Glutamate-cysteine ligase regulatory (GCLM), GCLM (gene 2730)
The assay can be described thus: LTEA_HepaRG_GCLM: Life Technologies and Expression Analysis (LTEA) Assay for Glutamate-cysteine ligase regulatory (GCLM) using HepaRG (AID 2283500). In a few lines:
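In this multiplexed HepaRG gene-expression assay, GCLM mRNA change after 48 h treatment (8 concentrations, max 100 uM) was scored against DMSO by bidirectional curve fitting.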

Read-out in assay [3]: Glutathione S-transferase M3 (GSTM3), GSTM3 (gene 2947)
The assay can be described thus: LTEA_HepaRG_GSTM3: Life Technologies and Expression Analysis (LTEA) Assay for Glutathione S-transferase M3 (GSTM3) using HepaRG (AID 2283501). The gist of the method: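 GSTM3 transcript levels came from Fluidigm TaqMan qRT-PCR normalized to three housekeeping genes, fitted in both directions against DMSO. HepaRG cultures received chemicals for 48 h in serum-free induction medium (0.5% DMSO), 8 half-log concentrations up to 100 uM, duplicate.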

Read-out in assay [4]: Heat shock 70 kDa protein 1 (HSPA1A), gene 3303
Description: LTEA_HepaRG_HSPA1A: Life Technologies and Expression Analysis (LTEA) Assay for Heat shock 70 kDa protein 1 (HSPA1A) using HepaRG (AID 2283502). In a few lines:
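An oxidative-stress marker readout: HepaRG cells treated 48 h in duplicate with an eight-point series (highest 100 uM) had HSPA1A mRNA quantified by TaqMan qRT-PCR. Activity was fitted in both directions using 0.5% DMSO as baseline.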

Read-out in assay [5]: Hypoxia-inducible factor 1-alpha (Homo sapiens) (UniProt Q16665)
The assay can be described thus: LTEA_HepaRG_HIF1A: Life Technologies and Expression Analysis (LTEA) Assay for Hypoxia-inducible factor 1 (HIF1A) Trancription factor using HepaRG (AID 2283503). In a few lines: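 Gain- or loss-of-signal HIF1A mRNA changes are fitted against a DMSO baseline. HepaRG cultures receive eight concentrations, highest 100 uM, for 48 h in serum-free induction medium with 0.5% DMSO.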

Read-out in another assay: HGF (gene 3082)
The assay can be described thus: LTEA_HepaRG_HGF: Life Technologies and Expression Analysis (LTEA) Assay for Hepatocyte Growth Facto (HGF) using HepaRG (AID 2283505). In a few lines: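 HGF transcript was quantified by TaqMan qRT-PCR against three housekeeping genes after 48 h treatment of HepaRG cells. Exposure ran in duplicate over eight half-log steps topping at 100 uM in 0.5% DMSO vehicle.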

Read-out in assay [6]: Insulin Like Growth Factor 1 (IGF1), IGF1 (gene 3479)
The assay can be described thus: LTEA_HepaRG_IGF1: Life Technologies and Expression Analysis (LTEA) Assay for Insulin Like Growth Factor 1 (IGF1) using HepaRG (AID 2283506). The gist of the method:
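Endpoint: IGF1 mRNA change by qRT-PCR, housekeeping-normalized, fitted bidirectionally relative to 0.5% DMSO vehicle. Human HepaRG cells were treated 48 h in serum-free induction medium, eight half-log concentrations topping at 100 uM.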

Read-out in assay [7]: Intercellular Adhesion Molecule 1 (ICAM1), ICAM1 (gene 3383)
The assay can be described thus: LTEA_HepaRG_ICAM1: Life Technologies and Expression Analysis (LTEA) Assay for Intercellular Adhesion Molecule 1 (ICAM1) using HepaRG (AID 2283507). In a few lines:
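ICAM1 transcript levels measured by qRT-PCR, normalized to three housekeeping genes (ACTB, GAPDH, POLR2A), after 48 h chemical exposure of HepaRG cells. Duplicate eight-point half-log series from 100 uM in 0.5% DMSO; gain or loss fitted against vehicle.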

Read-out in assay [8]: Insulin-like growth factor-binding protein 1 (IGFBP1), IGFBP1 (gene 3484)
Description: LTEA_HepaRG_IGFBP1: Life Technologies and Expression Analysis (LTEA) Assay for Insulin-like growth factor-binding protein 1 (IGFBP1) using HepaRG (AID 2283508). In a few lines:
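Read-out is qRT-PCR transcript level normalized to three housekeeping genes, fitted in both directions against 0.5% DMSO. Differentiated HepaRG cells received eight half-log concentrations (top 100 uM) in duplicate for 48 h in serum-free induction medium.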

Read-out in assay [9]: Interleukin 6 (IL6), IL6 (gene 3569)
Description: LTEA_HepaRG_IL6: Life Technologies and Expression Analysis (LTEA) Assay for Interleukin 6 (IL6) using HepaRG (AID 2283509). In a few lines:
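Changes in IL6 mRNA, up or down relative to 0.5% DMSO controls, were derived from concentration-response curves in human HepaRG cells treated for 48 h at up to 100 uM, with ACTB, GAPDH and POLR2A as normalizers.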

Read-out in assay [10]: Interleukin 6 Receptor (IL6R), IL6R (gene 3570)
Description: LTEA_HepaRG_IL6R: Life Technologies and Expression Analysis (LTEA) Assay for Interleukin 6 Receptor (IL6R) using HepaRG (AID 2283510).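 For AC50: differentiated human HepaRG liver cells in serum-free induction medium.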 The gist of the method: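 In this HepaRG screen, test chemicals act on cells for 48 h at up to 100 uM (eight half-log points, duplicate wells). IL6R expression is quantified by qRT-PCR after normalization to ACTB, GAPDH and POLR2A, with DMSO as baseline.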

Read-out in assay [11]: Potassium channel subfamily K member 1 (KCNK1), KCNK1 (gene 3775)
The assay can be described thus: LTEA_HepaRG_KCNK1: Life Technologies and Expression Analysis (LTEA) Assay for Potassium channel subfamily K member 1 (KCNK1) using HepaRG (AID 2283511). In a few lines: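 Human HepaRG cultures receive test chemicals for 48 h in 0.5% DMSO, top concentration 100 uM with half-log dilutions. Induction or suppression of KCNK1 mRNA relative to DMSO is derived by bidirectional fitting of qRT-PCR data.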

Read-out in assay [12]: Keratin 19 (KRT19), KRT19 (gene 3880)
The assay can be described thus: LTEA_HepaRG_KRT19: Life Technologies and Expression Analysis (LTEA) Assay for Keratin 19 (KRT19) using HepaRG (AID 2283512). The gist of the method: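 KRT19 transcript measured by TaqMan qRT-PCR, referenced to three housekeeping genes, after HepaRG cells received test chemicals for 48 h. Eight half-log concentrations, top 100 uM, 0.5% DMSO vehicle; increases and decreases both fitted.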

Read-out in assay [13]: JUN Transcription Factor, JUN (gene 3725)
The assay can be described thus: LTEA_HepaRG_JUN: Life Technologies and Expression Analysis (LTEA) Assay for JUN Transcription Factor using HepaRG (AID 2283513). In a few lines: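 Gene-expression endpoint: JUN mRNA (qRT-PCR, normalized to three reference genes) in HepaRG cultures treated 48 h with chemicals, duplicate wells, 100 uM maximum with half-log dilutions; bidirectional fitting relative to 0.5% DMSO.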

Read-out in assay [14]: Lipoprotein lipase (LPL), LPL (gene 4023)
The assay can be described thus: LTEA_HepaRG_LPL: Life Technologies and Expression Analysis (LTEA) Assay for Lipoprotein lipase (LPL) using HepaRG (AID 2283515). The gist of the method:
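Concentration-response testing used half-log steps from 100 uM in 0.5% DMSO on human HepaRG cells, 48 h, duplicate wells. Phenobarbital 1 mM served as induction control; LPL mRNA was normalized to ACTB, GAPDH, POLR2A.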

Read-out in assay [15]: matrix metalloproteinase-10 (MMP10), MMP10 (gene 4319)
The assay can be described thus: LTEA_HepaRG_MMP10: Life Technologies and Expression Analysis (LTEA) Assay for matrix metalloproteinase-10 (MMP10) using HepaRG (AID 2283517). The gist of the method:
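In differentiated HepaRG cultures kept in 0.5% DMSO, test chemicals act for 48 h over an eight-point range with a top dose of 100 uM. Expression is then quantified by TaqMan RT-PCR against ACTB, GAPDH and POLR2A.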

Read-out in another assay: MYC, MYC (gene 4609)
The assay can be described thus: LTEA_HepaRG_MYC: Life Technologies and Expression Analysis (LTEA) Assay for MYC using HepaRG (AID 2283518). The gist of the method:
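MYC transcript changes, up or down relative to 0.5% DMSO, from TaqMan qRT-PCR normalized to three housekeeping genes. Human HepaRG cultures received chemicals for 48 h at eight half-log concentrations up to 100 uM, in duplicate.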

Read-out in assay [16]: MicroRNA 122 (MIR122), gene 406906
Description: LTEA_HepaRG_MIR122: Life Technologies and Expression Analysis (LTEA) Assay for MicroRNA 122 (MIR122) using HepaRG (AID 2283516). Note: the transcript read is the microRNA miR-122. In a few lines: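 Changes in transcript abundance, up or down relative to 0.5% DMSO vehicle, were scored after 48 h chemical treatment of HepaRG cells (maximum 100 uM). Quantification used TaqMan qRT-PCR normalized to housekeeping genes.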

SMILES strings stand for the structures. Calls of active or inactive are those of the source. Rule for the calls: active = hit-call score of the fitted dose curve at least 0.9, where 1 is the maximum; inactive = score below 0.9.

Chain of Hypoxia-inducible factor 1-alpha (Homo sapiens) (Q16665 whole entry, looked up): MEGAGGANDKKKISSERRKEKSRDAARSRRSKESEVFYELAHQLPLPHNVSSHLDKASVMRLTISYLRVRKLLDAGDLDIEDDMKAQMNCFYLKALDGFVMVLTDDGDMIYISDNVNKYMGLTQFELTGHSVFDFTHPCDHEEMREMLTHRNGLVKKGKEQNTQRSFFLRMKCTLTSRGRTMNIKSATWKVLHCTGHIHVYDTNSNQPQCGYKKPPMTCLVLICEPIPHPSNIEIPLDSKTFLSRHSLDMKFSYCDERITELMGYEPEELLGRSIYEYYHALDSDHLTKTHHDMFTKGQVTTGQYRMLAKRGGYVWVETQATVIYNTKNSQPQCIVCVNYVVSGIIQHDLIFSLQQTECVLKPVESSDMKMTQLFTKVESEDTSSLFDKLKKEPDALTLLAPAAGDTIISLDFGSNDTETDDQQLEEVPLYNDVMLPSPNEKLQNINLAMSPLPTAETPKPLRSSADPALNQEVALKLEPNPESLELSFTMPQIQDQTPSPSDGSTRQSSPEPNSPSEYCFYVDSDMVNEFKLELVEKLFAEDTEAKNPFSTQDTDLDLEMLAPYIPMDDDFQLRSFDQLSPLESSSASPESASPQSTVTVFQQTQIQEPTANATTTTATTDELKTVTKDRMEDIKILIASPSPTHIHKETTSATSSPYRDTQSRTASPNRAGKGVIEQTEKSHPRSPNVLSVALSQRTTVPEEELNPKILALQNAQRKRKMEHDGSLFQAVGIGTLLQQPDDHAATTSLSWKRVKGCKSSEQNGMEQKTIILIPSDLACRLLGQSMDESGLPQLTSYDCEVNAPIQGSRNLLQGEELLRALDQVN

In the case of `CCN(Cc1c(F)cccc1Cl)c1c([N+](=O)[O-])cc(C(F)(F)F)cc1[N+](=O)[O-]`, the result (in [1]; in [3]; in assay [5]; with HGF (gene 3082); in [7]; in [9]) was inactive. Also, the call in assay [10], in assay [11], in assay [13], in assay [14] and in [15] was inactive. Further, the AC50 in [2] was 50 µM (active); in assay [4] it was 50 µM (active); in assay [6], 50 µM (active); in assay [8], 28.8 µM (active); in assay [12], 18.1 µM (active); with MYC, MYC (gene 4609) it was 50 µM (active).

Regarding `O=C(Nc1ccc([N+](=O)[O-])cc1Cl)c1cc(Cl)ccc1O`, the call in assay [1], in assay [2], in [4], in [14] and in assay [16] was inactive. Also, the AC50 in [3] is 25 µM (active); with HGF (gene 3082), 2.98 µM (active); in [6], 3.59 µM (active); in assay [7], 6.3 µM (active); in [8], 2.13 µM (active); in assay [9] it was 3.29 µM (active). For the same compound, the AC50 in assay [10] was 2.13 µM (active); in [11], 4.02 µM (active); in assay [12], 1.48 µM (active); in [13], 2.42 µM (active); in [15] it was 3.43 µM (active); in the assay with MYC, MYC (gene 4609), 2.28 µM (active).

`S=C([S-])NCCNC(=S)[S-].[Mn+2]`: the half-maximal activity concentration (AC50) in [1] is 4.33 µM (active); in assay [2], 8.92 µM (active); in assay [3], 1.88 µM (active); in assay [5], 3.12 µM (active); in the assay with HGF (gene 3082) it was 7.5 µM (active); in [6], 5 µM (active). Also, the AC50 in assay [7] was 6.29 µM (active); in assay [8], 0.194 µM (active); in assay [9], 5.31 µM (active); in assay [10], 3.93 µM (active); in assay [12], 10 µM (active); in assay [14], 3.29 µM (active). The AC50 with MYC, MYC (gene 4609) was 8.74 µM (active). The compound was called inactive in assay [4], in assay [11] and in [15].

`CCNc1nc(N)nc(Cl)n1`: the call (in [1]; in assay [2]; in assay [3]; in assay [4]; in assay [5]; with HGF (gene 3082)) was inactive. Further, the outcome in [6], in [7], in assay [8], in assay [9], in assay [10] and in [11] was inactive. The outcome in assay [12] was “inactive”; in assay [13], “inactive”; in assay [14] it was “inactive”; in assay [15], “inactive”; with MYC, MYC (gene 4609), “inactive”.

As for `CCCCOC(=O)[C@@H](C)Oc1ccc(Oc2ccc(C(F)(F)F)cn2)cc1`, the compound was classed as inactive (in assay [1]; in assay [2]; in assay [3]; in assay [4]; in assay [5]; in the assay with HGF (gene 3082)). For the same compound, the compound was called inactive in assay [6], in assay [7], in assay [8], in [9], in [10] and in assay [11]. Moreover, the outcome in assay [12] was “inactive”; in assay [13] it was “inactive”; in [14] it was “inactive”; in [15], “inactive”; with MYC, MYC (gene 4609), “inactive”.

Regarding `CCOC(=O)C(C)Oc1ccc(Oc2nc3ccc(Cl)cc3o2)cc1` (stereo not drawn), the call (in assay [1]; in [2]; in [3]; in assay [4]; in assay [5]; with HGF (gene 3082)) was inactive. Further, the call in assay [7], in assay [8], in [9], in assay [10], in assay [11] and in assay [12] was inactive. In addition, the outcome is “inactive” in [13]; “inactive” in assay [14]; “inactive” in assay [15]; “inactive” with MYC, MYC (gene 4609). The AC50 in assay [6] is 20.2 µM (active).

`O=C(O)C1(C(=O)Nc2ccc(Cl)cc2Cl)CC1`: the values for the AC50 in assay [1] and in [5] were 90.1 µM (active) and 50 µM (active), respectively. Further, the compound was called inactive (in assay [2]; in assay [3]; in assay [4]; in the assay with HGF (gene 3082); in assay [6]; in [7]). For the same compound, the compound was classed as inactive in assay [8], in assay [9], in assay [10], in assay [11], in [12] and in [13]. The outcome in assay [14] is “inactive”; in assay [15], “inactive”; with MYC, MYC (gene 4609), “inactive”.

By AC50 is commonly meant the midpoint of the concentration-response curve, whichever way the signal moves.
